Assay outcomes deposited in PubChem by National Center for Advancing Translational Sciences (NCATS).
Sampled rows, rich in hits. Any-hit rate of the full collection: about 6.9%.
MCF10A rereplic = A quantitative high throughput screen for small molecules that induce DNA re-replication in MCF 10a normal breast cells. MCF 10A DNA re-replication, Hoechst nuclear intensity, 48 h. Potency, µM (top dose mostly 46.1 µM), without a hit: top-dose activity, positive = re-replication, actives largely listed as activators. actives 2.9% (n = 350,000). AID 624296, 2012; further: potency means the concentration at half of the fitted maximal effect; % of control where 0% means no effect; nearly all actives have a fitted effect of over 50% in size
SW480 rerep = A quantitative high throughput screen for small molecules that induce DNA re-replication in SW480 colon adenocarcinoma cells; actives 1.8% (n = 340,000); SW480 DNA re-replication, Hoechst DNA content imaging, 48 h; Potency, µM (series often up to 46.1 µM), for the others: at the top dose re-replication activation, hits mostly activators; further: potency means the concentration at half of the fitted maximal effect; % of control where 0% means no effect; nearly all actives have a fitted effect of over 55% in size
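Cells (250 per well) received 23 nL compound or DMSO by pin tool and were kept 48 hr at 37 C, 5% CO2. Nuclei were then stained with Hoechst for 40 min and scanned for DNA content.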
Vif-APOBEC3G blk = qHTS for Inhibitors of Vif-A3G Interactions: qHTS; HeLa A3G-eYFP + Vif (tagged APOBEC3G with the HIV-1 protein that degrades it), YFP fluorescence, overnight; Potency, µM (doses to about 46.1 µM), for inactives: top-dose activity, negative = active, usual class: inhibitors; actives 0.076% (n = 410,000); AID 602310, 2012; further: potency means the concentration at half of the fitted maximal effect; on the % scale 0 is the no-effect control and ±100 the full control effect; nearly all actives have a fitted effect of over 60% in size
Target sequence (Q9HC16 whole entry, looked up): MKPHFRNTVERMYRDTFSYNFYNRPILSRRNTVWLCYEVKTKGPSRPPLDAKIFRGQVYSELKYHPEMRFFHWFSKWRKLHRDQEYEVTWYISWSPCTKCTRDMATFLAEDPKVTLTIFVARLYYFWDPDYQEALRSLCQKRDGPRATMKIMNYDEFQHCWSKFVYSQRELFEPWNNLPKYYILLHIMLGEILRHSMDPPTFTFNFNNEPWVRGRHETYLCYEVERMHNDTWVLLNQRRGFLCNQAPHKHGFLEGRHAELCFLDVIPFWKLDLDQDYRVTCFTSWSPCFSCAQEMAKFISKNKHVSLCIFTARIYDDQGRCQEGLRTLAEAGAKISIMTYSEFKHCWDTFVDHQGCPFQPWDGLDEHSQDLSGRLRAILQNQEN
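HeLa cells stably expressing Vif and C-terminally eYFP-tagged A3G, seeded overnight at 37 deg C, then exposed to compound by pintool overnight at 37 deg C. Rise in yellow fluorescence (Ex 488/Em 500-530, Acumen) marks blocked Vif-driven A3G degradation.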
Giardia kill = Small Molecules that selectively kill Giardia lamblia: qHTS; activity change, % at 7.66 µM, hits read low; Giardia lamblia trophozoite viability; AID 540267, 2011; actives 0.15% (n = 340,000); in the data active means activity change below about -80%; inconclusive means between about -30% and that limit;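 further: parasites exposed to compound for two days anaerobically before the ATP read; on the % scale 0 is the no-effect control and ±100 the full control effect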
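Media and compound were dispensed first, then trophozoites at 100 cells/well; plates sat 48 hrs at 37 deg C without oxygen before ATP luminescence reagent was added and read after 15-30 min at room temperature.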
IL1B secr inh = qHTS for Inhibitors of Inflammasome Signaling: IL-1-beta AlphaLISA Primary Screen; THP-1 LPS/ATP IL-1B secretion, AlphaLISA, 16 h; stronger effect = lower value; activity change, % at 57.5 µM; actives 4.7% (n = 360,000); in the data active means activity change below about -50%; inconclusive means mostly about -30% to -49%; further: on the % scale 0 is the no-effect control and ±100 the full control effect
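Secreted IL-1B measured by AlphaLISA bead assay after 16 h compound exposure of THP-1 cells; compounds (final up to 57.5 uM) added 1 h before LPS (250 ng/mL) and ATP (1.25 mM) stimulation; lower signal means less secretion.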
Vif-APOBEC3F blk = qHTS for Inhibitors of Vif-A3F Interactions: qHTS. HeLa A3F-eYFP + Vif (tagged APOBEC3F with the HIV-1 protein that degrades it), YFP fluorescence increase. Potency, µM (highest dose often 46.1 µM), without a hit: at the highest dose activity, negative = active. actives 0.2% (n = 390,000); further: potency means the concentration at half of the fitted maximal effect; % of control where 0% means no effect; nearly all actives have a fitted effect of over 65% in size
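HeLa cells stably expressing A3F-eYFP plus Vif, plated and incubated overnight at 37 deg C, then exposed to compounds overnight at 37 deg C. Blocked degradation read as raised yellow fluorescence (Ex 488/Em 500-530).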
Numbers without * were called inactive; ? = inconclusive; . = no result shown. Unless noted, the call rests on the fitted dose curve; in most records, active means well fitted curve in the direction sought with a large enough effect; inconclusive means small, poorly fitted or top-dose-only effect, or another doubt; inactive means no such curve, though single readings can be large; an effect the other way counts as inactive or inconclusive.

SMILES	MCF10A rereplic	SW480 rerep	Vif-APOBEC3G blk	Giardia kill	IL1B secr inh	Vif-APOBEC3F blk
CCc1ccc(-c2nc(CN3CCC(C(=O)N4CCN(c5ccccn5)CC4)CC3)c(C)o2)cc1	?	3.8%	2.5%	-8.1	-52.7*	-8.8%
Cc1cc(C(=O)O)ccc1-n1c(C)cc(/C=C(/C#N)C(=O)Nc2ccccc2)c1C	?	-2.4%	-6.0%	9.5	-65.9*	-3.7%
Cc1nc(N)sc1-c1csc(Nc2ccc(S(N)(=O)=O)cc2)n1	-1.2%	0.7%	-6.3%	4.5	-54.9*	0.8%
COc1ccc(C(=O)N/N=C/c2ccccn2)cc1OC	0.3%	-4.6%	-1.7%	9.3	-4.6	1.9%
c1cncc(-c2nc(NCc3ccc4c(c3)OCO4)c3ccccc3n2)c1	-4.2%	?	-14.1%	-19.1	-4.9	-3.3%
COc1cc(C)ccc1OCCSc1nc2ccc(NC(=O)c3ccccc3F)cc2s1	.	.	0.9%	.	.	-4.6%
Cc1noc(-c2ccc(C(F)(F)F)cc2)c1NC(=O)Nc1ccc(Cl)cc1	?	?	-0.2%	3.0	-53.4*	?
Cc1c(C(=O)c2ccccc2)c2ccccn2c1CCC#N	-3.7%	?	0.1%	-11.1	-4.9	-6.1%
CCOC(=O)c1sc(N2C(=O)c3oc4ccc(F)cc4c(=O)c3C2c2ccc(O)cc2)nc1C (centres undefined)	.	.	0.9%	.	.	3.5%
Cc1cc(/C=N/NC(=O)Cn2c3ccccc3c(=O)c3ccccc32)c(C)n1-c1ccccc1	20.6µM*	28.4%	-14.5%	-15.8	-8.4	-8.1%
COC(=O)CCSc1cc(NCCCOC(C)=O)c([N+](=O)[O-])c2nonc12	.	.	-28.4%	-1.1	.	.
CCCN1CCc2c(sc(NC(=O)CCS(=O)(=O)c3ccccc3)c2C(N)=O)C1	20.6µM*	18.4µM*	-0.2%	-5.3	-7.5	1.2%
CCOC(=O)[C@]12CCCC=C1N(Cc1ccc(Cl)cc1Cl)C(=O)[C@H](CC(=O)NCc1ccc(C)o1)C2	.	.	.	.	-6.7	.
N#Cc1sc2nc(-c3cccs3)cc(-c3ccc(F)cc3)c2c1N	?	?	-7.7%	3.7	8.4	?
CCOC(=O)c1c(-c2ccccc2)oc2ccc(O)cc12	5.5%	-9.4%	-9.7%	-15.1	8.6	-12.6%
CCc1ccc2c(c1)c1nc(C)sc1n2CC(=O)OC	-7.2%	-4.6%	1.9%	-13.1	0.0	-2.8%
COc1cccc(/C=C2/CN(C)CC3=C2OC(N)=C(C#N)C3c2cccc(OC)c2)c1 (centres undefined)	?	?	-9.8%	-7.1	?	-21.8%
CCN(CC)S(=O)(=O)c1ccc2c(c1)nc(CN(C)C(=O)c1cccc(Cl)c1)n2C	.	.	5.5%	.	.	4.1%
COc1cccc(C(=O)CSc2nnc(COc3cccc4cccnc34)o2)c1	6.51µM*	5.17µM*	2.7%	-4.3	-7.0	-0.3%
CC(C)CC(=O)NC(c1ccccc1)c1c(O)ccc2ccccc12 (centres undefined)	0.1%	-3.6%	-1.7%	-4.3	-80.2*	6.5%
CCC(=O)OCCNc1cc(SCCC(=O)OC)c2nonc2c1[N+](=O)[O-]	?	11.1%	-8.9%	-3.7	-99.1*	-14.1%
COc1ccc2nc(N=NC3=C(O)CC(C)(C)CC3=O)sc2c1	23.8%	2.06µM*	-0.2%	9.3	140.8	-8.6%
CCN(CCNC(=O)C1CCCN(Cc2nc(-c3ccc(OC)cc3)oc2C)C1)c1ccccc1 (centres undefined)	?	?	-0.3%	13.4	-72.7*	-3.7%
CCOC(=O)C1=C(C)NC(SCC(=O)OC)=C(C#N)C1c1ccc(C(=O)OC)cc1 (centres undefined)	?	8.2%	-8.1%	-11.2	5.4	11.8%
Cc1nn2cc(-c3ccc(OC(C)C)cc3)nc2s1	.	.	6.5%	.	.	-1.9%
SMILES	MCF10A rereplic	SW480 rerep	Vif-APOBEC3G blk	Giardia kill	IL1B secr inh	Vif-APOBEC3F blk
CCN(CCNCC(O)COc1ccccc1C(C)C)c1cccc(C)c1 (centres undefined)	?	-3.1%	-3.0%	13.6	-103.9*	6.8%
C=CCC(=O)NC1CC(C)(C)Cc2c1cnn2-c1ccc(C)cc1 (centres undefined)	2.5%	-3.6%	2.0%	5.1	8.5	-2.9%
COc1ccc(N(CC(=O)N2CCN(c3cccc(C)c3)C(C)C2)S(=O)(=O)c2c(C)n[nH]c2C)cc1 (centres undefined)	0.0%	3.9%	-6.5%	-9.0	-60.9*	-0.5%
COc1ccccc1-c1cc(NC(C)=O)c2ncc(-c3ccc(S(C)(=O)=O)cc3)n2c1	.	.	-12.8%	.	-2.2	.
COc1ccc(C2c3c(ncn(Cc4ccco4)c3=N)Oc3ccc4ccccc4c32)cc1 (centres undefined)	?	?	-7.1%	-15.6	-76.7*	-16.4%
COc1ccc(NC(=S)NNC(=S)Nc2cccc(C(F)(F)F)c2)cc1	14.6µM*	-35.5%	-9.0%	0.8	?	0.0%
CC(Cl)OC(=O)Nc1cccc2cccnc12 (centres undefined)	.	.	-1.6%	-8.1	.	.
COc1ccc(C2=CC(c3c(C)nn(-c4ccccc4)c3Cl)n3nnnc3N2)cc1OC (centres undefined)	?	?	-6.7%	-17.0	-67.2*	1.9%
Cc1ccc(S(=O)(=O)N2CCN(C(=O)c3ccc(N4CCCCC4)c([N+](=O)[O-])c3)CC2)cc1	7.5%	-5.8%	1.6%	18.5	-61.9*	-7.4%
CCOc1ccc(C(=O)NCC(c2ccco2)S(=O)(=O)c2cccs2)cc1 (centres undefined)	.	.	5.2%	.	.	-0.1%
O=C1N/C(=N/N=C/c2ccccc2O)SC1Cc1ccc(F)cc1 (centres undefined)	28.2%	?	-8.8%	1.6	131.7	-19.0%
CCOc1ccc(/C=C/C2=Cc3c(sc(NC(=O)CSc4n[nH]c(N)n4)c3C#N)C(C)(C)C2)cc1	6.51µM*	16.4µM*	?	6.3	-92.6*	2.1%
CCOc1ccc(NC(=NCc2ccc3c(c2)OCO3)SC2CC(=O)N(c3ccccc3)C2=O)cc1 (centres undefined)	?	1.2%	-1.4%	11.5	-0.8	1.3%
Cc1cccc(-n2cc(CN3CCN(c4ccccn4)CC3)c(-c3cccc(F)c3)n2)c1	15.0%	-1.8%	4.7%	4.9	3.3	-4.4%
COc1ccc(C(CNC(=O)Cc2ccccc2Cl)N2CCCCC2)cc1 (centres undefined)	-0.9%	?	-3.9%	-0.5	-52.3*	0.5%
COc1cccc(C(=O)N/N=C(\C)CC(=O)Nc2ccc(N(C)C)cc2)c1	-5.1%	?	-9.7%	3.7	-88.7*	6.2%
CCCN1CCCc2cc(CN)ccc21	13µM*	?	-0.2%	3.4	46.7	-14.1%
Fc1cc(Br)ccc1NC(=S)Nc1ccccc1	?	-5.8%	1.5%	-14.8	0.0	2.4%
CCOc1ccccc1C=C1SC(=S)NC1=O	18.4µM*	9.9%	4.4%	-20.7	-8.9	-0.1%
COc1ccc(C(=O)CCS(=O)(=O)c2ccc(C)cc2)cc1OC	?	5.17µM*	-5.2%	-12.1	-81.9*	3.1%
